# Experimental data taken from PubChem BioAssay AID623870 (Broad Institute, 2012).
# The whole screen tested about 390,000 compounds, of which about 2,600 (0.67%) were called active. Only a selection was taken, and actives are over-represented in it overall. A number with no mark means an inactive call.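 The calls were made as follows: active = mean inhibition of replicates at least 50% and at least half of replicates each reaching 50%; inconclusive = half or more replicates reach 50% but mean below 50%; inactive = the rest.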
# Target: Transforming acidic coiled-coil-containing protein 3 (Homo sapiens) (UniProt Q9Y6A5)
# Experiment: inhibitors of ARNT PAS-B binding to TACC3 – biochemical, AlphaScreen, single concentration, primary screen (AID 623870);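 also: 0% = complete ARNT plus TACC3 wells and 100% = ARNT alone without TACC3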
# Settings: AlphaScreen His-ARNT PAS-B/GST-TACC3 binding, luminescence; at 9.99 µM; hits give high values; TACC3 fragment carries E629A point mutation
row,Compound,inhibition
1,C[C@H](CO)N1C[C@H](C)[C@@H](CN(C)C)Oc2cc(C#Cc3ccccc3)ccc2S1(=O)=O,8.14%
2,CCC(=O)N1C[C@H]2[C@@H](c3ccccc31)[C@H](CO)N2Cc1ccccc1F,-4.33%
3,CO[C@H]1CN(C)C(=O)c2ccc(NC(=O)c3ccc4c(c3)OCO4)cc2OC[C@@H](C)NC[C@@H]1C,-11.2%
4,COc1c(O)cc2oc(-c3ccc(O)c(O)c3)cc(=O)c2c1O,36.8% (active)
5,CCc1nnc(NC(=O)CCN(c2ccc(C)cc2)S(=O)(=O)c2ccccc2)s1,2%
6,C/C=C/c1cnc2c(c1)C(=O)N([C@@H](C)CO)C[C@@H](C)[C@H](CN(C)Cc1ccccc1)O2,-2.09%
7,N/C(Cc1ccc([N+](=O)[O-])cc1)=N\OC(=O)COc1ccc2ccccc2c1,1.55%
8,C[C@@H]1CCCCO[C@H](CN(C)C(=O)CCC(F)(F)F)[C@H](C)CN([C@H](C)CO)C(=O)c2cc(NC(=O)NC3CCCCC3)ccc2O1,-7.47%
9,CC[C@H](C)[C@@H](C(=O)N1CCNCC1)n1cc([C@@H](N)Cc2ccc(O)cc2)nn1,-3.75%
10,O=C(C[C@@H]1CC[C@H]2[C@@H](COC[C@@H](O)CN2C(=O)Nc2ccc(F)cc2)O1)NCC1CC1,1.68%
11,COc1ccc(NC(=O)Nc2ccc3c(c2)C(=O)N([C@H](C)CO)C[C@H](C)[C@H](CN(C)S(=O)(=O)c2ccc(OC)cc2)O3)cc1,8.74%
12,C[C@@H]1CCCCO[C@H](CN(C)C(=O)CCC(F)(F)F)[C@H](C)CN([C@@H](C)CO)C(=O)c2cc(NC(=O)CCCCCC(=O)Nc3ccccc3N)ccc2O1,0.568%
13,CCCNC(=O)C[C@H]1CC[C@H]2[C@@H](COC[C@@H](O)CN2C(=O)Nc2ccc(Cl)c(Cl)c2)O1,-0.599%
14,OC[C@H]1[C@@H](c2ccc(C#CC3(O)CCCC3)cc2)[C@H]2CN(Cc3cncnc3)CCCCN21,0.497%
15,CCOC(=O)C1CCN(S(=O)(=O)c2c(C)noc2C)CC1,-6.32%
16,Oc1c(C(c2ccccn2)N2CCOCC2)ccc2cccnc12 (configuration not stated),70.2% (active)
17,CNC[C@H]1OCCCC[C@H](C)Oc2ccc(NS(C)(=O)=O)cc2C(=O)N([C@@H](C)CO)C[C@H]1C,-0.797%
18,CN1C(=O)c2cc(NS(=O)(=O)c3ccc(Cl)cc3)ccc2OC[C@H]2O[C@@H](CC(=O)O)CC[C@H]21,4.03%
19,COC(=O)C1=C(C)NC2=C(C(=O)c3ccccc32)C1c1ccc(-c2ccc(C(=O)O)cc2)o1 (configuration not stated),65.4% (active)
20,COc1ccc(Cc2nnc(N/N=C/c3ccccc3O)[nH]c2=O)cc1OC,58.3% (active)
21,CC(=O)/C(=N\Nc1ccc(Cl)cc1Cl)Sc1cccc2cccnc12,61.1% (active)
22,N/C(=N\OC(=O)Cc1ccc([N+](=O)[O-])cc1)c1ccccn1,55.4% (active)
23,O=C(N[C@@H]1CC[C@H](CCn2cc(-c3ccccc3)nn2)O[C@H]1CO)c1cnccn1,4.06%
24,CC=Cc1ccc2n(c1=O)C[C@@H]1[C@@H](CO)[C@H](C(=O)NCC)[C@H]2N1CCC(F)(F)F (mixture of isomers),-2.83%

row,Compound,inhibition
1,CC1(c2ccc(Cl)cc2Cl)NC(=O)N(CC(=O)Nc2cccnc2Cl)C1=O (configuration not stated),0.909%
2,CC(C)NC(=O)N1[C@@H]2c3ccc(-c4ccc(F)cc4)c(=O)n3C[C@@H]2[C@@H](CO)[C@@H]1C(=O)N1CCOCC1,17.2%
3,Cc1ccccc1N1CCN(C(=O)c2cccnc2)CC1,-7.09%
4,Cc1cc(C)nc(N2C(=O)CC(Cc3ccccc3)C2=O)n1 (configuration not stated),-0.771%
5,Nc1nnnn1/N=C/c1cc([N+](=O)[O-])ccc1O,75.7% (active)
6,COc1ccccc1NC(=O)N[C@H]1CC[C@@H](CC(=O)N[C@@H](C)c2ccccc2)O[C@H]1CO,-7.69%
7,C[C@@H]1CN([C@H](C)CO)S(=O)(=O)c2ccc(C#CCN(C)C)cc2O[C@@H]1CN(C)C(=O)CN(C)C,-1.64%
8,Cc1n[nH]c(=O)nc1N/N=C/c1cccs1,67.8% (active)
9,C[C@H]1CN([C@@H](C)CO)C(=O)c2c(c3ccccc3n2C)-c2ccccc2CO[C@H]1CN(C)S(=O)(=O)c1ccc(C#N)cc1,11.3%
10,COc1ccc(-c2ccc3c(c2)O[C@H](CN(C)Cc2ccccc2C(=O)O)[C@H](C)CN([C@@H](C)CO)S3(=O)=O)cc1,5.2%
11,O=C(CSc1ccc(-c2ccccn2)nn1)Nc1ccccc1,58.5% (active)
12,O=C(NC[C@@H]1[C@@H](c2ccccc2)[C@H](CO)N1C(=O)C1CCC1)NC1CCCC1,-6.78%
13,O=c1nc2s/c(=C\c3ccco3)c(=O)n2nc1Cc1ccccc1,67.7% (active)
14,O=C(C[C@@H]1C[C@@H]2c3cc(NC(=O)c4ccc5c(c4)OCO5)ccc3O[C@@H]2[C@@H](CO)O1)NCC1CC1,-5.9%
15,Nc1nonc1-n1nnc(C(=O)N/N=C/c2cc(Br)ccc2O)c1CSC1=NCCS1,17.4%
16,C[C@@H]1CN([C@H](C)CO)C(=O)c2c(c3ccccc3n2C)-c2ccccc2CO[C@@H]1CN(C)C(=O)Nc1ccccc1,6.33%
17,CCCC(NC(=O)c1ccco1)c1nc2ccccc2[nH]1 (configuration not stated),-4.8%
18,CC[C@]1(O)CC2CN(CCc3c([nH]c4ccccc34)[C@@](C(=O)OC)(c3cc4c(cc3OC)N(C=O)[C@H]3[C@@](O)(C(=O)OC)[C@H](OC(C)=O)[C@]5(CC)C=CCN6CC[C@]43[C@@H]65)C2)C1 (some centres not stated),52.9% (active)
19,CC(C)NC(=O)N[C@H]1CC[C@H](CC(=O)NCCCN(C)C)O[C@H]1CO,-5.48%
20,CCc1nnc(NS(=O)(=O)c2ccc(N=Cc3c(C)[nH]n(-c4ccc(C)cc4)c3=O)cc2)s1,45.6% (active)
21,O=C(COc1cccnc1[N+](=O)[O-])Nc1ccc(Cl)cc1F,-2.26%
22,COc1ccc(NC(=O)O[C@@H](c2ccc(OCCO)cc2)[C@@H](C)CCO)cc1,-10.6%
23,CCOC(=O)c1ccc(NC(=O)C2CC(=O)Nc3nc4ccccc4n32)cc1 (configuration not stated),1.15%
24,COc1ccc(NC(=O)N(C)C[C@H]2OCCCC[C@@H](C)Oc3ccc(NS(=O)(=O)c4ccc(F)cc4)cc3C(=O)N([C@H](C)CO)C[C@H]2C)cc1,-5.89%

row,Compound,inhibition
1,COC(=O)C1=C(C)Nc2ncnn2C1c1cccnc1 (configuration not stated),18.7% (active)
2,C[C@H]1CN([C@@H](C)CO)C(=O)c2cc(NC(=O)Cn3cnnn3)ccc2O[C@@H]1CN(C)C(=O)Nc1ccccc1,-0.158%
3,CN(C)C(=O)C[C@@H]1CC[C@H](NC(=O)NC2CCCCC2)[C@@H](CO)O1,-17%
4,COc1cc(C2C(C#N)=C(N)Oc3n[nH]c(-c4ccccn4)c32)cc(OC)c1OC (configuration not stated),71.4% (active)
5,C[C@H](CO)N1C[C@H](C)[C@H](CN(C)CC2CC2)OCCCC[C@H](C)Oc2ccc(NS(=O)(=O)c3cccs3)cc2C1=O,-8.86%
6,Cc1ccc(S(=O)(=O)N(C)C[C@@H]2Oc3c(NC(=O)c4nc5ccccc5s4)cccc3C(=O)N([C@H](C)CO)C[C@@H]2C)cc1,9.91%
7,C[C@@H]1CN([C@@H](C)CO)C(=O)c2cc(C3=CCCC3)cnc2O[C@@H]1CN(C)C(=O)Cc1ccncc1,3.47%
8,Cn1c(N)c(C(=O)COC(=O)COc2ccc(Cl)cc2)c(=O)n(C)c1=O,2.04%
9,COC(=O)C[C@H]1C[C@H]2c3cc(NC(=O)NC4CCCCC4)ccc3O[C@H]2[C@H](CO)O1,-2.98%
10,COC(=O)[C@@H]1CCCN1C(=O)c1cc(COc2cccc3cccnc23)on1,6.38%
11,CO[C@H]1CN(C)C(=O)c2ccc(NC(C)=O)cc2OC[C@@H](C)N(C(=O)c2ccncc2)C[C@@H]1C,34.9%
12,C[C@H]1CN([C@@H](C)CO)C(=O)c2cc(-c3ccccc3F)cnc2O[C@@H]1CN(C)C,6.21%
13,CCCC#Cc1ccc2c(c1)O[C@@H](CN(C)C(=O)CC)[C@@H](C)CN([C@H](C)CO)S2(=O)=O,5.6%
14,O=C(COC(=O)c1ccc([N+](=O)[O-])o1)NC12CC3CC(CC(C3)C1)C2,31.3% (active)
15,C#CCOCCOCCOCCNc1nc(N2CCN(C(=O)CCCCCCCCCCNC(=O)[C@H]([C@@H](C)CC)n3cc(CCCCN=C(N)N)nn3)CC2)nc(N2CCN(C(=O)CCCCCCCCCCNC(=O)[C@H](CO)n3cc(CCCSC)nn3)CC2)n1,9.17%
16,C[C@H](CO)N1C[C@H](C)[C@@H](CN(C)C(=O)C2CCC2)Oc2cc(C3=CCCCC3)ccc2S1(=O)=O,7.82%
17,O=C(Nn1cc(C(=O)N2CCN(c3ccccc3F)CC2)c2ccccc2c1=O)c1cnccn1,68.5% (active)
18,C[C@@H]1CN([C@H](C)CO)C(=O)c2cccc(NS(=O)(=O)c3cccs3)c2O[C@@H]1CN(C)C(=O)Nc1cccc2ccccc12,26.7%
19,Cc1ccccc1Nc1nc(N)nc(CSc2nnc3ccccn23)n1,-0.395%
20,Cc1noc(C)c1NC(=O)Nc1ccc2c(c1)CC(=O)N([C@@H](C)CO)C[C@@H](C)[C@H](CN(C)Cc1ccc(Oc3ccccc3)cc1)O2,15.6%
21,CCCN(C)C[C@@H]1Oc2cc(-c3ccc(C)cc3)ccc2S(=O)(=O)N([C@@H](C)CO)C[C@H]1C,3.53%
22,Cc1cccc(NC(=S)N(CCN(C)C)C(C)c2ccco2)c1 (configuration not stated),-28.1%
23,CC(C)(C)[S@](=O)N1Cc2cc(C(=O)N3CCCCC3)nc(-c3cccc(-c4ccccc4F)c3)c2[C@@H]1CCO,9.08%
24,C[C@H]1CN([C@@H](C)CO)C(=O)Cc2cc(NC(=O)CCC(F)(F)F)ccc2O[C@H]1CN(C)C(=O)NC1CCCCC1,-6.06%
